# Sampled rows, rich in hits. Any-hit rate of the full collection: about 3.3%.
# TbPYK inhibitor: inhibitors of Trypanosoma brucei pyruvate kinase; TbPYK enzyme, Kinase-Glo Plus ATP luminescence, 45 min; 410,000 tested, 0.12% active; Potency, µM (highest dose often 76.8 µM), for the others: top-dose activity, negative = inhibition, actives largely listed as inhibitors; note: potency is the fitted concentration of half-maximal effect; % is set by controls: 0 for no effect and ±100 for the full control effect; nearly all actives have a fitted effect of over 50% in size
#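 TbPYK + substrate in 50 mM TEA pH 7.2, 100 mM KCl, 10 mM MgCl2, 0.05% BSA, 0.01% Tween-20; cpd pinned; ADP 130 uM final; 45 min RT; Kinase-Glo Plus 10 min; luminescence endpoint.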
# RE007 growth inh: less growth of the S. pombe RE007 Vpr strain | Potency, µM (doses to about 92.2 µM), for the others: at the top dose activity change, negative = less growth, hits mostly inhibitors | S. pombe RE007 Vpr strain, BacTiter-Glo ATP luminescence, 24 h | 360,000 tested, 0.21% active; active = well fitted falling curve with a large enough effect; inconclusive = small, poorly fitted or top-dose-only effect; inactive = no such curve, though single readings can be large or run the other way; note: potency is the fitted concentration of half-maximal effect; % is set by controls: 0 for no effect and ±100 for the full control effect; nearly all actives have a fitted effect of over 50% in size
#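 Fission yeast RE007 carrying one integrated HIV-1 vpr copy, seeded at OD 0.01 in PMG+AL medium with 23 nL pinned compound. Grown 24 h at 30 degrees; viability read by BacTiter-Glo luminescence after 5 min.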
# Sm TGR block: blocks Schistosoma mansoni thioredoxin glutathione reductase; AID 485364; 360,000 tested, 3% active; Potency, µM (highest dose often 114 µM), inactives show top-dose activity change, negative = inhibition, usual class: inhibitors; purified TGR, DTNB reduction, TNB absorbance 405 nm; Q962Y6; note: potency is the fitted concentration of half-maximal effect; % is set by controls: 0 for no effect and ±100 for the full control effect; nearly all actives have a fitted effect of over 60% in size
#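 TGR 20 nM + NADPH 100 uM (dispensed conc.), cpd preinc 15 min RT; start with NADPH (500 uM addition) then DTNB (15 mM addition). Kinetic TNB absorbance, 405 nm filter. Four-parameter Hill fit across titration.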
# LmPK inh: blocks Leishmania mexicana pyruvate kinase activity; purified LmPK, Kinase-Glo ATP luminescence, 1 h; Potency, µM (titrated, usually from 57.5 µM), inactives show at the highest dose activity change, negative = inhibition, usual class: inhibitors; 290,000 tested, 0.37% active; note: potency is the fitted concentration of half-maximal effect; % is set by controls: 0 for no effect and ±100 for the full control effect
# Target sequence (Q27686 whole entry, looked up): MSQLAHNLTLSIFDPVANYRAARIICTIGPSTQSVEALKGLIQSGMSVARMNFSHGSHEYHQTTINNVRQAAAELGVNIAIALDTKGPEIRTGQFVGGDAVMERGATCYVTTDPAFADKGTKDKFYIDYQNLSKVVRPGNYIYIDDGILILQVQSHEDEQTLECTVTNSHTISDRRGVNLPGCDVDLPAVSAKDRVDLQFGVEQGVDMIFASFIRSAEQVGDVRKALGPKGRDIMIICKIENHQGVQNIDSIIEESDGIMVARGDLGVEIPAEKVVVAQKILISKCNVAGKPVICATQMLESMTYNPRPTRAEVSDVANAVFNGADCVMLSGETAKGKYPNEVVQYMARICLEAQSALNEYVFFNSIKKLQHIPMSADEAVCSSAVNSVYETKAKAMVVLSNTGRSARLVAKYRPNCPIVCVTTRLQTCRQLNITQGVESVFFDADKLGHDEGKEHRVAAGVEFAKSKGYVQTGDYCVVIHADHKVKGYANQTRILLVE
#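 Screened at intermediate enzyme activity to detect both inhibitors and activators: LmPK at 0.1 nM, with a 0.5 nM enzyme column as activation reference. PEP 0.5 mM, ADP 0.1 mM; ATP detected by luminescence after 1 h.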
# NS1 inh: inhibitors of influenza NS1 protein function. Potency, µM (top dose mostly 46.1 µM), without a hit: at the highest dose activity, positive = more growth. 270,000 tested, 0.4% active; calls by dose curve; note: potency is the fitted concentration of half-maximal effect; actives are rising curves; nearly all actives have a fitted effect of over 50% in size
#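 A cell-based growth assay was used: compounds that relieve NS1-induced slow growth of budding yeast raise OD600. Assay medium was yeast nitrogen base with ammonium sulphate and -URA supplement, pH 6.0, with 2% galactose.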
# SARS PLpro yeast: inhibitors of SARS-CoV papain-like protease in yeast | S. cerevisiae expressing SARS-CoV PLpro, growth rescue | Potency, µM (top dose mostly 32.9 µM), inactives show at the top dose activity, positive = growth rescue, usual class: activators | 330,000 tested, 0.19% active; calls by dose curve; note: potency is the fitted concentration of half-maximal effect; 0% is about no effect; nearly all actives have a fitted effect of over 55% in size
# NS1 inh valid: validation of influenza NS1 protein function inhibitors; influenza NS1 function cell assay, 15-point titration; 1,400 tested, under 10 active; shares compounds with NS1 inh; AID 492980; activity change, negative = inhibition, % at 32.9 µM; calls by dose curve; note: 0% is about no effect
# Flu PR8 replic: influenza virus titer reduction, NS1 project | shares compounds with NS1 inh | MDCK infected influenza A/PR/8/34, virus titer TCID50; stronger effect = lower value | virus titer (log TCID50), log10 TCID50 at 5 µM | 95 tested, 30% active | AID 504647; call rule not given here
# Numbers without * were called inactive; ? = inconclusive; / = no result shown; [ ] = another dose, or the depositor's remark. Unless noted, calls come from the whole dose curve; as a rule, active = well fitted curve in the direction sought with a large enough effect; inconclusive = small, poorly fitted or top-dose-only effect, or another doubt; inactive = no such curve, though single readings can be large; an effect the other way counts as inactive or inconclusive.
SMILES,TbPYK inhibitor,RE007 growth inh,Sm TGR block,LmPK inh,NS1 inh,SARS PLpro yeast,NS1 inh valid,others
CCc1ccc2c(c1)C(c1ccc(N3CCOCC3)cc1)=NNC(c1ccncc1)=N2,4%,-22%,/,-1%,1%,-2%,/,
Cc1ccc(C)c(N2CCN(C(=O)C3CCN(S(=O)(=O)c4cccc5nsnc45)CC3)CC2)c1,5%,0%,11%,-2%,?,-3%,-14,Flu PR8 replic=8.5
O=C(NCCSCc1ccc(Cl)cc1)C1CCN(S(=O)(=O)Cc2ccccc2)CC1,-5%,/,7%,/,/,/,/,
C=CCN1CCc2cccc3c2C1Cc1ccc(O)c(O)c1-3 (configuration not stated),/,/,/,/,11µM*,/,-20,
CCCC(=O)N1CCN(c2ccc(NC(=O)c3ccc([N+](=O)[O-])o3)cc2)CC1,-12%,-21%,?,-6%,/,0%,/,
COc1ccc(OC)c(NC(=O)CSc2ccnc(=O)[nH]2)c1,1%,/,-1%,/,/,/,/,
CC[C@@H](Nc1ncnc2nc[nH]c12)C(=O)O,/,/,/,/,-3%,/,/,
c1cncc(C2CCCCN2)c1 (configuration not stated),0%,-11%,-1%,-3%,3%,0%,/,
COCCCNc1nc(NCc2ccccc2OC)c2cnn(C)c2n1,0%,/,-15%,/,/,/,/,
COc1ccc2[nH]c(=O)c(CNc3cccc(C)c3)cc2c1,2%,0%,-35%,2%,2.8µM*,6%,0,
COc1ccc(NS(=O)(=O)c2ccc(OCC(=O)N3CCCC3)cc2)cc1,-6%,4%,0%,0%,?,1%,4,
CCCCOc1c(Br)cc(/C=C2\N=C(C)OC2=O)cc1OCC,0%,-3%,-5%,2%,3.5µM*,9%,-2,
Cc1ccccc1CNC(=O)CN1C(=O)C2CCCCN2c2ccc(C(=O)N3CCCC3)cc21 (configuration not stated),1%,/,-17%,/,/,/,/,
COc1ccccc1/C=C1\CCCC2=C1Nc1nnnn1C2c1ccccc1OC (configuration not stated),-9%,/,4µM*,-1%,?,15%,?,Flu PR8 replic=8.5
Cc1nn(-c2ccccc2)c2c1C(c1ccccc1)C(C#N)=C(N)O2 (configuration not stated),-1%,-13%,-14%,-2%,-16%,-6%,/,
COc1ccc(NC(=O)CC(=O)Nc2ccc(OC)cc2OC)c(OC)c1,0%,1%,-4%,2%,?,1%,2,
O=c1[nH]c(C2CCCN(S(=O)(=O)c3ccccc3)C2)nc2c1nnn2Cc1ccccc1Br (configuration not stated),2%,-9%,-9%,2%,7.1µM*,?,?,
Cc1ccc(-c2csc(N)n2)s1,-6%,-21%,-4%,0%,?,-21%,-33,
CCOC(=O)N1CCN(S(=O)(=O)N2CCCC(C(=O)NCCCN3CC(C)CC(C)C3)C2)CC1 (configuration not stated),0%,-5%,-5%,6%,?,8%,-4,Flu PR8 replic=6*
Cc1ccc(-n2c(Cn3c(C)nc4ccccc43)n[nH]c2=S)cc1,?,13%,5%,-21%,?,-21%,22,
Cc1cnc(NC(=O)CN(C)S(=O)(=O)c2ccc(Cl)cc2)s1,5%,7%,7%,4%,7.9µM*,-10%,5,
Cc1ccc(N(CC(=O)Nc2cccc(C)c2)S(=O)(=O)c2cccc3nonc23)cc1,8%,/,-3%,4%,7.1µM*,-6%,-14,Flu PR8 replic=8.3
CCCOc1ccc(N2C(=O)CC(NCC#N)C2=O)cc1 (configuration not stated),-1%,4%,1%,-11%,6%,-4%,/,
CCCCCCCCCCCCCCCCOCCOCCOCCOCCOCCOCCOCCOCCOCCOCCOCCOCCOCCOCCOCCOCCOCCOCCOCCOCCO,3%,/,/,/,/,/,/,
CCC(=O)NC(c1ccc(OC)c(OC)c1)c1cc(Cl)c2cccnc2c1O (configuration not stated),-2%,14%,-3%,7%,3%,1%,/,
SMILES,TbPYK inhibitor,RE007 growth inh,Sm TGR block,LmPK inh,NS1 inh,SARS PLpro yeast,NS1 inh valid,others
CCOc1ccc(NC(=O)Cn2c(=O)c(CNc3ccc(OC)cc3)cc3ccc(OC)cc32)cc1,-1%,/,-5%,/,/,/,/,
Cc1ccc(C)c(S(=O)(=O)Nc2ccc(O)c(C(=O)O)c2)c1,4%,-5%,-17%,5%,/,-9%,/,
C[N+](C)(C)c1nc(N)nc2c1ncn2[C@H]1O[C@@H](CO)[C@@H](O)[C@H]1O,/,/,/,/,-6%,/,/,
Cc1c(NC(=O)C2CCCN2S(=O)(=O)c2ccccc2)c(=O)n(-c2ccccc2)n1C (configuration not stated),-8%,4%,4%,10%,7.1µM*,1%,-10,
COc1ccc(NC(=S)NCCC(c2ccccc2)c2ccccc2)c(OC)c1,-3%,7%,7%,2%,11µM*,-2%,?,
O=C(NCCO)Nc1ccc2nc(-c3ccco3)c(-c3ccco3)nc2c1,/,/,/,-9%,11%,-1%,/,
Cn1cnnc1SCC(=O)Nc1ccccc1Sc1ccccc1,-15%,-9%,-4%,5%,0.89µM*,11%,-1,
COc1cc(/C=N/NC(=O)c2ccc(COc3cc(C)ccc3C(C)C)cc2)cc(OC)c1O,-7%,32%,-7%,0%,27%,-49%,/,
Cc1cc(C(=S)N2CCOCC2)c(C)n1-c1ccc(Cl)cc1,-24%,4%,-26%,2%,10%,27%,/,
COc1ccc([C@@H](C)c2cc3c(cc2O)OCO3)cc1,/,/,/,/,-8%,/,/,
COC(=O)c1ccccc1NC(=O)C1CCCCC1C(=O)O (configuration not stated),-17%,-2%,5%,-4%,5µM*,2%,3,
Cc1cc(C)c2c(n1)sc1c(-c3ccccc3)c(C#N)c(N)nc12,?,0%,-2%,1%,4.5µM*,-2%,2,
O=c1cc(N2CCc3ccccc32)[nH]c(=O)n1-c1ccc(Br)cc1,-3%,3%,-5%,1%,6.3µM*,14%,22,
O=C(COC(=O)c1cccc(S(=O)(=O)N2CCOCC2)c1)Nc1nc(-c2ccccc2Cl)cs1,-4%,7%,-19%,-3%,11µM*,0%,?,

# Screening results as filed in PubChem BioAssay.
